# Data: PubChem BioAssay (NCATS)
# Inconclusive results are not listed. Activity calls are given as the source filed them. Unless noted, calls come from the whole dose curve; as a rule, active = well fitted curve in the direction sought with a large enough effect; inconclusive = small, poorly fitted or top-dose-only effect, or another doubt; inactive = no such curve, though single readings can be large; an effect the other way counts as inactive or inconclusive.
# How the values were obtained:
# [1] = molecular target: Lysosomal acid glucosylceramidase (Homo sapiens) (UniProt P04062); test: Glucocerebrosidase-p2 (AID 348; in the data active = potency below about 10 µM; note: potency is the fitted concentration of half-maximal effect); details: purified GBA, blue fluorogenic substrate, 40 min
# Method in brief: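 Compounds titrated from 0.6 nM upwards against 0.2 nM enzyme in pH 5.9 citric acid/KH2PO4, taurocholate, tween-20; blue fluorogenic substrate 80 uM, 40 min room temperature, stopped and read Ex 365/Em 440 for AC50.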
# [2] = AP1 Signaling Pathway (AID 357; active = well fitted curve in either direction with a large enough effect, not every such curve was filed as active;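 note: ME-180 reporter cells stimulated with EGF at its EC50 level; % is set by controls: 0 for no effect and ±100 for the full control effect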); details: ME-180 AP-1-bla reporter, EGF-induced, beta-lactamase ratio, 5 h; at 7.69 µM (top of the series) unless noted
# Method in brief: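 Read-out was the 460nm/530nm emission ratio (excitation 405nm) after CCF4 loading for 2.5 hours at room temperature. Cells carried an AP-1-driven beta-lactamase reporter, were stimulated with EC50 EGF plus compound for 5 hours, and AC50 values came from titrations.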
# [3] = NFAT Signaling Pathway (AID 444; active = well fitted curve in either direction with a large enough effect, not every such curve was filed as active;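 note: carbachol stimulus at about its EC50 of 1 µM final; % is set by controls: 0 for no effect and ±100 for the full control effect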); details: Jurkat NFAT-bla M1, carbachol, beta-lactamase ratio, 5 h; at 7.69 µM (top of the series) unless noted
# Method in brief: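 Jurkat cells carrying an NFAT-driven β-lactamase reporter and co-transfected muscarinic M1 receptor were treated with compound plus carbachol (1 uM final, an EC50 level) for 5 h at 37 °C. CCF4 loading followed for 1 h at RT; 460/530 nm ratio gave %activity.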
# [4] = Stat Signaling Pathway (AID 446; active = well fitted curve in either direction with a large enough effect, not every such curve was filed as active;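 note: ME-180 cervical cancer cells given 40 pM IL-6 alongside compound; SIE-controlled beta-lactamase reporter measured as 460/530 nm FRET emission ratio; % is set by controls: 0 for no effect and ±100 for the full control effect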); details: ME-180 SIE beta-lactamase reporter, IL-6 stimulated, 5 h; at 7.69 µM (top of the series) unless noted
# Method in brief: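 ME-180 cells carrying a SIE-driven beta-lactamase reporter are stimulated with 40 pM IL-6 for 5 h at 37C in the presence of compound. The 460/530 nm FRET substrate ratio is read after 2.5 h at RT. Data are normalised to 300 pM IL-6 and to 125 nM JAK inhibitor controls.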
# [5] = molecular target: Glucocorticoid receptor (Homo sapiens) (UniProt P04150); test: GR-GFP Redistribution (AID 450;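 active = compounds whose dose series gives a full or clear partial fitted curve of increased nuclear translocation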; note: potency is the fitted concentration of half-maximal effect); details: U2OS GR-GFP nuclear translocation, laser cytometry, 2 h
# [6] = molecular target: Glucocorticoid receptor (Homo sapiens) (UniProt P04150); test: GR-EFC Redistribution (AID 451; calls by dose curve; note: potency is the fitted concentration of half-maximal effect); details: CHO-K1 GR-EFC translocation, beta-gal luminescence, 2 h
# Method in brief: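 CHO-K1 cells stably expressing nuclear-localized β-gal enzyme acceptor and GR fused C-terminally to the enzyme donor fragment; ligand-driven nuclear translocation restores β-gal by complementation. Compounds titrated up to 46 uM final, 2 h at 37 °C; luminescence read.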
# [7] = molecular target: Mitogen-activated protein kinase 10 (Mus musculus) (UniProt Q61831); test: JNK3 AlphaScreen Assay (AID 530; active = well fitted curve in either direction with a large enough effect, not every such curve was filed as active;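 note: kinase came from lysate of stimulated human HepG2 cells; signal reports phosphorylation of biotinylated GST-cJun 1-79 at Ser73 with 10 µM ATP; % is set by controls: 0 for no effect and ±100 for the full control effect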); details: JNK3 lysate, c-Jun phosphorylation; series mostly up to 57.1 µM
# Method in brief: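 Inhibitors reduce antibody binding to phosphorylated biotin-cJun, lowering AlphaScreen luminescence. Lysates from HepG2 cells pre-activated by IL-1beta plus TNF-alpha supplied JNK3; compounds were titrated.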
# [8] = molecular target: Dual specificity protein kinase CLK4 (Homo sapiens) (UniProt Q9HAZ1); test: qHTS Assay for Inhibitors of CDC-like Kinase 4 (Kinase-Glo Assay) (AID 1770); details: recombinant Clk4, Kinase-Glo ATP depletion luminescence; series mostly up to 66.7 µM; note: nearly all actives have a fitted effect of over 65% in size; note: potency is the fitted concentration of half-maximal effect
# Method in brief: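 Recombinant human Clk4 (25 nM) phosphorylated RS repeat peptide (100 uM) with 1 uM ATP in Tris pH 7.5/MgCl2/EGTA/DTT/Triton buffer for 4.5 h at room temperature. Residual ATP was quantified by Kinase-Glo luciferase luminescence.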
# [9] = molecular target: Dual specificity protein kinase CLK4 (Homo sapiens) (UniProt Q9HAZ1); test: qHTS Assay for Inhibitors of CDC-like Kinase 4 (ADP-FP Assay) (AID 1795); details: Transcreener ADP fluorescence polarization; series mostly up to 50 µM; note: % is set by controls: 0 for no effect and ±100 for the full control effect; nearly all actives have a fitted effect of over 60% in size
# Method in brief: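 Recombinant human Clk4 (6.25 nM) phosphorylated RS repeat peptide (100 uM) with 1 uM ATP in Tris pH 7.5/MgCl2/EGTA/DTT/Triton buffer for one hour. ADP was quantified by Transcreener competitive fluorescence polarization against an ADP calibration curve.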
# [10] = Counterscreen qHTS for small molecule stabilizers of the endoplasmic reticulum resident proteome: GLuc-NoTag assay (AID 1508627); details: Gaussia luciferase NoTag secretion counterscreen, luminescence, thapsigargin 100 nM for final 4 h; series mostly up to 76.4 µM; note: potency is the fitted concentration of half-maximal effect;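 for activity change, negative = inhibition: SH-SY5Y cells given compound then 100 nM thapsigargin to empty ER calcium; 0% = thapsigargin alone and -100% = DMSO vehicle control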
# Method in brief: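 SH-SY5Y cells stably expressing constitutively secreted GLuc (no SERCaMP tag) were pre-incubated 5 h, treated with compound for 19 h, then 100 nM thapsigargin for 4 h at 37C; medium GLuc read by coelenterazine luminescence.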
# [11] = Confirmatory qHTS for small molecule stabilizers of the endoplasmic reticulum resident proteome: Secreted ER Calcium Modulated Protein (SERCaMP) assay (AID 1508628); details: SERCaMP secreted luciferase ER calcium/proteostasis reporter; series mostly up to 76.3 µM; note: nearly all actives have a fitted effect of over 40% in size; note: potency is the fitted concentration of half-maximal effect
# Method in brief: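 SH-SY5Y cells stably expressing GLuc-SERCaMP, treated 16 h with compound (primary 1.53, 7.67, 38.3 uM; confirmation 11 concentrations, up to 76.6 uM), then 100 nM thapsigargin for 4 h. Secreted Gaussia luciferase in medium read by coelenterazine luminescence.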
# [12] = molecular target: 3',5'-cyclic-AMP phosphodiesterase 4B (Homo sapiens) (UniProt Q07343); test: qHTS Assay for Inhibitors of PDE-IV (AID 607; active = well fitted activation curve with a large enough effect in the main read-out, with a control signal flat, not every such curve was filed as active; note: % of control where 0% means no effect); details: HEK293 ACTOne CNG channel cells, membrane potential fluorescence; series mostly up to 22.9 µM
# Method in brief: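 HEK293 ACTOne cells with CNG channel (1000/well), endogenous PDE4; membrane potential dye, compounds up to 22.9 uM final. Fluorescence Ex 535/Em 590; RO 20-1724 (100 uM final) as reference.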
# [13] = qHTS Assay for Lipid Storage Modulators (AID 1519; calls by dose curve); details: Drosophila S3 cells, BODIPY lipid droplet/cell ratio, laser cytometry, cells loaded with oleic acid; for activity change, negative = inhibition: at 57.5 µM (top of the series)
# Method in brief: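 Cells seeded at 5,000 per well were treated with compounds over a concentration series and loaded with oleic acid (400 uM, as added). Lipid droplet fluorescence (488 nm excitation, 500-530 nm channel) was read by laser-scanning cytometry and normalized to 20 uM Triacsin C.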
# [14] = molecular target: Dual specificity protein kinase CLK4 (Homo sapiens) (UniProt Q9HAZ1); test: qHTS Assay for Inhibitors of CDC-like Kinase 4 (ADP-Glo Assay) (AID 1771); details: recombinant CLK4, ADP-Glo luminescence; series mostly up to 80 µM; note: % is set by controls: 0 for no effect and ±100 for the full control effect; nearly all actives have a fitted effect of over 70% in size
# Method in brief: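 Luminescence from ADP-Glo reports ADP produced by 25 nM Clk4 acting on 100 uM RS repeat peptide with 1 uM ATP over 1 hr at room temperature; residual ATP is depleted before ADP is converted to ATP for detection.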
# [15] = molecular target: Ubiquitin carboxyl-terminal hydrolase 1 (Homo sapiens) (UniProt O94782); test: Inhibitors of USP1/UAF1: Pilot qHTS (AID 504865); details: purified USP1/UAF1, Ub-rhodamine cleavage fluorescence; series mostly up to 54.9 µM;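 note: rhodamine fluorescence freed from ubiquitin-rhodamine substrate followed over time; top concentration of the series differs between compounds; % is set by controls: 0 for no effect and ±100 for the full control effect; nearly all actives have a fitted effect of over 35% in size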
# Method in brief: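 USP1/UAF1 complex (1nM) preincubated with compound 15 min at room temperature, then Ub-Rho substrate (150nM final) added. Fluorescence read kinetically at 480/540 nm, 6 reads every 60 seconds. Buffer: 50mM HEPES pH 7.8, 0.5mM EDTA, 0.1 mg/ml BSA, 1mM TCEP, 0.01% Tween-20.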
# [16] = Cell Viability qHTS for small molecule stabilizers of the endoplasmic reticulum resident proteome (AID 1508629); details: cell viability counter-screen, 100 nM thapsigargin for final 4 h
# [17] = molecular target: Rap guanine nucleotide exchange factor 3 (Homo sapiens) (UniProt O95398); test: Confirmatory qHTS for agonist of cAMP-regulated guanine nucleotide exchange factor 3 (EPAC1) (AID 1645881); details: EPAC1 Rap1B BODIPY-GDP exchange fluorescence, 100% = cAMP control response; series mostly up to 154 µM;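 note: EPAC1 catalysed release of BODIPY-GDP from Rap1B seen as fluorescence loss; nearly all actives have a fitted effect of over 75% in size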
# [18] = molecular target: Rap guanine nucleotide exchange factor 4 (Homo sapiens) (UniProt Q8WZA2); test: Confirmatory qHTS for agonist of cAMP-regulated guanine nucleotide exchange factor 4 (EPAC2) (AID 1645884); details: EPAC2 GEF activity, Rap1B-BODIPY-GDP fluorescence, percent relative to cAMP agonist control; series mostly up to 154 µM;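 note: nucleotide exchange releases bodipy-GDP from Rap1 and this lowers its fluorescence; % is set by controls: 0 for no effect and ±100 for the full control effect; nearly all actives have a fitted effect of over 65% in size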
# [19] = molecular target: Cytochrome P450 1A2 (Homo sapiens) (UniProt P05177); test: p450-cyp1a2 (AID 410; calls by dose curve; note: potency is the fitted concentration of half-maximal effect); details: recombinant CYP1A2, luciferin-ME demethylation, luminescence; series mostly up to 57 µM
# Method in brief: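 Luminescent readout of luciferin formed from Luciferin-ME by human CYP1A2; data normalized against complete inhibition by 57 uM furafylline. Enzyme 20nM, substrate 100uM at Km, 100mM KPO4 buffer, 60 min reaction at room temperature.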
# [20] = molecular target: Cytochrome P450 3A4 (Homo sapiens) (UniProt P08684); test: qHTS Assay for Inhibitors and Substrates of Cytochrome P450 3A4 (AID 884); details: recombinant CYP3A4, Luciferin-PPXE luminescence; series mostly up to 57.1 µM; note: potency is the fitted concentration of half-maximal effect; nearly all actives have a fitted effect of over 50% in size
# Method in brief: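 20 nM human CYP3A4 with 25 uM Luciferin-PPXE (at KM) in 200 mM KPO4, preincubated 10 min with compound; NADPH regeneration started a 60 min RT reaction. Luciferin detected by luminescence, normalized to 57 uM ketoconazole as full inhibition.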
# [21] = molecular target: Cytochrome P450 3A4 (Homo sapiens) (UniProt P08684); test: qHTS Assay for Activators of Cytochrome P450 3A4 (AID 885); details: recombinant CYP3A4, Luciferin-PPXE luminescence, 60 min; series mostly up to 57.1 µM; note: nearly all actives have a fitted effect of over 65% in size
# Method in brief: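 Human CYP3A4 (20 nM) with Luciferin-PPXE at 25 uM (its KM) in 200 mM KPO4; 10 min compound preincubation, then NADPH regeneration and 60 min reaction at RT. Luciferin read by luminescence; normalized to 57 uM ketoconazole full inhibition.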
# [22] = measured here: cell count channel max response
# [23] = measured here: lipid channel max response
# Chain of 3',5'-cyclic-AMP phosphodiesterase 4B (Homo sapiens) (Q07343 whole entry, looked up): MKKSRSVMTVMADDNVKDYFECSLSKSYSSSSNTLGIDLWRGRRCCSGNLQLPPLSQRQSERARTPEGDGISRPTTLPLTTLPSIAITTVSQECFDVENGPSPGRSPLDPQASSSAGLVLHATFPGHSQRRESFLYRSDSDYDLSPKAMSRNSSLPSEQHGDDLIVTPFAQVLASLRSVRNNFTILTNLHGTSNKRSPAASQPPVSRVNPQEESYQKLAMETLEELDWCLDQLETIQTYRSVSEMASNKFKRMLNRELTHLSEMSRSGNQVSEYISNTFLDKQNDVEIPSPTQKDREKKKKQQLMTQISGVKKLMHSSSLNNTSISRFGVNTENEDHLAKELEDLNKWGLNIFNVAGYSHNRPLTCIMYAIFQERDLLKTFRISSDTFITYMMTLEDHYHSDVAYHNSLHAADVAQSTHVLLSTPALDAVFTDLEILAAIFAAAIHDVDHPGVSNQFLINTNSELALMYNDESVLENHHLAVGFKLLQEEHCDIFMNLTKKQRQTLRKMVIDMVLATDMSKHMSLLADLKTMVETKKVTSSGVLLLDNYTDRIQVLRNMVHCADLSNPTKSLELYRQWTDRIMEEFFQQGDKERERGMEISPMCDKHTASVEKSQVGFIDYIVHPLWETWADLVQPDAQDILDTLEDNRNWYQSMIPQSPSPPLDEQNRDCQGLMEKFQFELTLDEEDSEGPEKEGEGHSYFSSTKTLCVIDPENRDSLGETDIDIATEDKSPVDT
# Chain of Glucocorticoid receptor (Homo sapiens) (P04150 whole entry, looked up, the tested form may be a part): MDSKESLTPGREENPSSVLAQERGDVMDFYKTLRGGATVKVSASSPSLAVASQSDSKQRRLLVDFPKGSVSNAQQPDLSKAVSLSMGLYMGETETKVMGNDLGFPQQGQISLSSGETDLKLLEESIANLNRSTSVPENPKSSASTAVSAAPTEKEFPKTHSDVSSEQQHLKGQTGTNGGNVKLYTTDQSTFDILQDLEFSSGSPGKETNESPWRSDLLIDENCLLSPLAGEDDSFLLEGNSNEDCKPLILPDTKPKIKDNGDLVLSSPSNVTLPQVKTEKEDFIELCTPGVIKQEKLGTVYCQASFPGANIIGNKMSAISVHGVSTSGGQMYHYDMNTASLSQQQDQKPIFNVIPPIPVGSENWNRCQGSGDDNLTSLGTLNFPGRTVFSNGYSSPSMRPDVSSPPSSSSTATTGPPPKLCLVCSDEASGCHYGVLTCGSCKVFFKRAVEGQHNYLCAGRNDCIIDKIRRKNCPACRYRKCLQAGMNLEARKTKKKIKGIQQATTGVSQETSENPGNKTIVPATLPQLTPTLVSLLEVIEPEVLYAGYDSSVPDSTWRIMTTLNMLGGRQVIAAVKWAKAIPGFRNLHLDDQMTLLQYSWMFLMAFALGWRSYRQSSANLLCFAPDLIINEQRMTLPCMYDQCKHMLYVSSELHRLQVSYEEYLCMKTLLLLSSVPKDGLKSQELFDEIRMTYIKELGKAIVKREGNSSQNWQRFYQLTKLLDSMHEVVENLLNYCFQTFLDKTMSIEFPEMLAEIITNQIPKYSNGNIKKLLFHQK
# Chain of Dual specificity protein kinase CLK4 (Homo sapiens) (Q9HAZ1 whole entry, looked up): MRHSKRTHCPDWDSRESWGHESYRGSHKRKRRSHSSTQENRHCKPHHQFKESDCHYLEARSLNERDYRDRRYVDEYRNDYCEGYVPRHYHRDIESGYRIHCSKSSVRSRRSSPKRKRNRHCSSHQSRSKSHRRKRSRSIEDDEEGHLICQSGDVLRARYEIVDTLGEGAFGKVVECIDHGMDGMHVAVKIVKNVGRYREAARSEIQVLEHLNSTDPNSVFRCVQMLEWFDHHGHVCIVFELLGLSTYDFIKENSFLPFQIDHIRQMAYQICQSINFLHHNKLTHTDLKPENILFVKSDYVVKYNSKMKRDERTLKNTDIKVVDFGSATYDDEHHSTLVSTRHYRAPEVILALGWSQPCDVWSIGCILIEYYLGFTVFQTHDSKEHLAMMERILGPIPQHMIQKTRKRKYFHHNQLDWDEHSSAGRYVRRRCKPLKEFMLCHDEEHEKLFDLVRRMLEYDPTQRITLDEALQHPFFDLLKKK
# Chain of Lysosomal acid glucosylceramidase (Homo sapiens) (P04062 whole entry, looked up): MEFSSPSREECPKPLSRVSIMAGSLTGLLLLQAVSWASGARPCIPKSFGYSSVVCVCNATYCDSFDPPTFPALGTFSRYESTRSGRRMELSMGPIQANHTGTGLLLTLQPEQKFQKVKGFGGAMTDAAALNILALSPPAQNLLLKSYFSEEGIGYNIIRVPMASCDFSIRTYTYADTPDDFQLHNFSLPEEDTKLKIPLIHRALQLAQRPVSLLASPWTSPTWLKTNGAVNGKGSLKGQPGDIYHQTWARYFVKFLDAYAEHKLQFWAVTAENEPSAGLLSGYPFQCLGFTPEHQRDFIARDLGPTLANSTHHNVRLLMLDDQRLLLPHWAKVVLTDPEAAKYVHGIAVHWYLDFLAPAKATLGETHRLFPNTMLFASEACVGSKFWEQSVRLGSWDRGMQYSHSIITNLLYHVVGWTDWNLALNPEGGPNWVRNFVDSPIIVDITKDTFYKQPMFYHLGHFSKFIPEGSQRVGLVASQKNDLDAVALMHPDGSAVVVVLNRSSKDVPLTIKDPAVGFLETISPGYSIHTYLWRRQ
# Chain of Cytochrome P450 3A4 (Homo sapiens) (P08684 whole entry, looked up): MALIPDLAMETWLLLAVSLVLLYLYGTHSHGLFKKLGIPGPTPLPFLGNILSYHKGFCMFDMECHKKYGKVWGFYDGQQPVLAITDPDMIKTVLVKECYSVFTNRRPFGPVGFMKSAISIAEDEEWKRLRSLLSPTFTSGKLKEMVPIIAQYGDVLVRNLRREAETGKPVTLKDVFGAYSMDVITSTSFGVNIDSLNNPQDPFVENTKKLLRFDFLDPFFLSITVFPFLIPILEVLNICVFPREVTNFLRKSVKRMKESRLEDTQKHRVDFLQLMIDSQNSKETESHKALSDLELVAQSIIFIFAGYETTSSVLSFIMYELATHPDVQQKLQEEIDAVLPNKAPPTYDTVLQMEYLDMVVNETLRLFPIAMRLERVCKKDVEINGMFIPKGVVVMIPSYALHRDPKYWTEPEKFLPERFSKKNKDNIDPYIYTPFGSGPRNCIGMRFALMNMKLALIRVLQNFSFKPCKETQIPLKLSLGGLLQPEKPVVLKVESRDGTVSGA
# Chain of Rap guanine nucleotide exchange factor 4 (Homo sapiens) (Q8WZA2 whole entry, looked up): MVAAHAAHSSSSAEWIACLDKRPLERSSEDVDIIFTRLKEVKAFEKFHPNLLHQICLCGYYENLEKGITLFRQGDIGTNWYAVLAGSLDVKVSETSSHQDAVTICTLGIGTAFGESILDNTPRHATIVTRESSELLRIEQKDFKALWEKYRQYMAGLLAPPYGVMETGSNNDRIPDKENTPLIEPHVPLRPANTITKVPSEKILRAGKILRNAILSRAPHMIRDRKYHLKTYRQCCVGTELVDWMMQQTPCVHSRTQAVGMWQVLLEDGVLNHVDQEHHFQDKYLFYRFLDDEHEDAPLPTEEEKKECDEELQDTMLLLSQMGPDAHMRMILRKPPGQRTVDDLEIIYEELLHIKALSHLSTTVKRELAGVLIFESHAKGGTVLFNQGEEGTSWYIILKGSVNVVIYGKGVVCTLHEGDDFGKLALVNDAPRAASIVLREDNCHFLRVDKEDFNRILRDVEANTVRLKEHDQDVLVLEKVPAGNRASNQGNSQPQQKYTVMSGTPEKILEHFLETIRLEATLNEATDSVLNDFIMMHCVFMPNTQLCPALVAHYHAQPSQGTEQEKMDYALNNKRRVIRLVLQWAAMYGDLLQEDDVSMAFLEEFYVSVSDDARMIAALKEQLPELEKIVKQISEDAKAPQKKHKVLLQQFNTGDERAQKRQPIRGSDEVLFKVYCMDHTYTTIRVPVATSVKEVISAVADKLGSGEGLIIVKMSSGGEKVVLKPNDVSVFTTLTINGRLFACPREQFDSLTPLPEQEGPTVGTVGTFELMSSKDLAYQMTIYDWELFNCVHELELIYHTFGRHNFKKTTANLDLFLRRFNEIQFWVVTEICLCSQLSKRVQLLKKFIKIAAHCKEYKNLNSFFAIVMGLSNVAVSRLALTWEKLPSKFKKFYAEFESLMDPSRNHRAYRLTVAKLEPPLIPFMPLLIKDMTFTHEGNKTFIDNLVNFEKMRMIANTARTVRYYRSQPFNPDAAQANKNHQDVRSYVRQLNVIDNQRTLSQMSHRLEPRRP
# Chain of Rap guanine nucleotide exchange factor 3 (Homo sapiens) (O95398 whole entry, looked up): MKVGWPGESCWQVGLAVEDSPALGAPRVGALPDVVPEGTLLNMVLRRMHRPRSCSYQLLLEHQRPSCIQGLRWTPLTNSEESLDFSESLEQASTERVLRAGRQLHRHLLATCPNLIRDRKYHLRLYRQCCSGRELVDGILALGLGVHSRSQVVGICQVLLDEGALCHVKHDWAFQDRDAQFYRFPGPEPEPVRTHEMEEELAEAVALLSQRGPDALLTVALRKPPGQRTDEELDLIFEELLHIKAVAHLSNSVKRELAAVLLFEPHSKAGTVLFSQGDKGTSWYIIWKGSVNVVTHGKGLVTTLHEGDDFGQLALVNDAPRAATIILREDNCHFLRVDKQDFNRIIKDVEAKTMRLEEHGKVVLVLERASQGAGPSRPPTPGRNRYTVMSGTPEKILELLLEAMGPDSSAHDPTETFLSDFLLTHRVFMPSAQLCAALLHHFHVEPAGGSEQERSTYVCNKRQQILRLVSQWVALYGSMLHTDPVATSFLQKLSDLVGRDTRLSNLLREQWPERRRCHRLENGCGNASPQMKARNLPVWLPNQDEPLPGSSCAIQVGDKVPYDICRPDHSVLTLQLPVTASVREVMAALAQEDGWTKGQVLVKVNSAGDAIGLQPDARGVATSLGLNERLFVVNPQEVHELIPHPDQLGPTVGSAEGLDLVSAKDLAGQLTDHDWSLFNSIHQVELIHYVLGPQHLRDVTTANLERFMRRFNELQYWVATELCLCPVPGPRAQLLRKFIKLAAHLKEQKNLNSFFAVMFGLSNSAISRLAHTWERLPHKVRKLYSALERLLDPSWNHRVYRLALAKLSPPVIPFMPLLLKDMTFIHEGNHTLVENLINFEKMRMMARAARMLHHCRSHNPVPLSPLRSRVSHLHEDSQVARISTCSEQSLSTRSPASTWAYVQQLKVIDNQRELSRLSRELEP
smiles,measurement,setting,value
COc1cccc(-c2nc(N3CCN(C)CC3)c3ccccc3n2)c1,Potency,[1],> 11.4 µM (inactive)
same,"activity change, negative = inhibition",[2],11.5% (inactive)
same,"activity change, negative = inhibition",[3],12.1% (inactive)
same,"activity, negative = inhibition",[4],-2.04% (inactive)
same,Potency,[5],> 46 µM (inactive)
same,Potency,[6],> 46 µM (inactive)
same,outcome,[7],inactive
same,Potency,[8],28.2 µM (active)
same,Potency,[9],inactive
same,Potency,[10],inactive
same,Potency,[11],20 µM (active)
COc1ccc(-c2nc3cnc(N4CCNCC4)nc3n(-c3ccccc3)c2=O)cc1,Potency,[1],> 11.4 µM (inactive)
same,Potency,[5],> 9.22 µM (inactive)
same,Potency,[6],> 46 µM (inactive)
same,outcome,[7],inactive
same,Potency,[12],inactive
same,"activity change, negative = inhibition",[13],3% (inactive)
same,max response,[13]; [22],10.3%
same,max response,[13]; [23],4.43%
same,Potency,[10],inactive
same,Potency,[11],inactive
Cn1c(=O)c(CCc2ccccc2)nc2cnc(OCc3ccccc3)nc21,"activity change, negative = inhibition",[2],-26% (inactive)
same,"activity change, negative = inhibition",[3],-3.3% (inactive)
same,"activity, negative = inhibition",[4],-13% (inactive)
same,Potency,[5],> 9.22 µM (inactive)
same,Potency,[6],> 46 µM (inactive)
same,outcome,[7],inactive
same,Potency,[12],inactive
same,"activity change, negative = inhibition",[13],2.86% (inactive)
same,max response,[13]; [22],13.9%
same,max response,[13]; [23],15.4%
same,Potency,[8],inactive
same,Potency,[14],inactive
same,Potency,[9],inactive
same,Potency,[15],inactive
same,Potency,[10],inactive
same,max response,[16],-14.7% (inactive)
Cc1ccccc1-c1nccc(Nc2ccc(F)cc2)n1,Potency,[1],> 11.4 µM (inactive)
same,"activity change, negative = inhibition",[2],-8.14% (inactive)
same,"activity, negative = inhibition",[4],-11% (inactive)
same,Potency,[5],> 46 µM (inactive)
same,Potency,[6],> 46 µM (inactive)
same,outcome,[7],inactive
same,Potency,[8],inactive
same,Potency,[14],inactive
same,Potency,[9],inactive
same,Potency,[10],inactive
same,Potency,[11],inactive
same,outcome,[17],inactive
same,outcome,[18],inactive
COCCn1c(=O)c(CCc2ccccc2)nc2cnc(N3CCN(C)CC3)nc21,Potency,[1],> 11.4 µM (inactive)
same,"activity change, negative = inhibition",[2],2.87% (inactive)
same,"activity change, negative = inhibition",[3],-7.4% (inactive)
same,"activity, negative = inhibition",[4],-8.57% (inactive)
same,Potency,[5],> 9.22 µM (inactive)
same,Potency,[6],> 46 µM (inactive)
same,outcome,[7],inactive
same,Potency,[12],inactive
same,"activity change, negative = inhibition",[13],5.96% (inactive)
same,max response,[13]; [22],-2.68%
same,max response,[13]; [23],4.85%
same,Potency,[10],inactive
same,max response,[16],0.276% (inactive)
COc1cccc(Cn2c(=O)c(C)nc3cnc(N4CCNCC4)nc32)c1,"activity change, negative = inhibition",[2],4.85% (inactive)
same,"activity change, negative = inhibition",[3],-10.9% (inactive)
same,"activity, negative = inhibition",[4],-3.45% (inactive)
same,Potency,[5],> 9.22 µM (inactive)
same,Potency,[6],> 46 µM (inactive)
same,outcome,[7],inactive
same,Potency,[12],inactive
same,Potency,[10],28.2 µM (active)
same,Potency,[11],35.5 µM (active)
COCCn1c(=O)c(-c2ccc(Cl)cc2)nc2cnc(OC)nc21,Potency,[1],> 11.4 µM (inactive)
same,"activity change, negative = inhibition",[2],5.96% (inactive)
same,Potency,[19],0.398 µM (active)
same,"activity change, negative = inhibition",[3],0.766% (inactive)
same,"activity, negative = inhibition",[4],-10.9% (inactive)
same,Potency,[5],> 9.22 µM (inactive)
same,outcome,[7],inactive
same,Potency,[12],inactive
same,Potency,[20],7.94 µM (active)
same,Potency,[21],inactive
same,Potency,[10],inactive
same,Potency,[11],inactive
